Bioassay records from PubChem BioAssay.
HTT ATP protect – protects HTT-Q103 PC12 cells, measured by ATP; PC12 HTT-Q103 induced, cytoprotection, ATP luminescence, 40 h; Potency, µM (series often up to 56.4 µM), inactives show cytoprotection (ATP increase), usual class: activators; hit rate 0.14% among 230,000; also: % of control where 0% means no effect; nearly all actives have a fitted effect of over 45% in size
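ATP quantification (ATPlite) reports survival of PC12 cells in which tebufenozide, 100 nM final, switches on Htt exon 1 with 103 glutamines linked to GFP; compounds are titrated.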
HttQ103 aggreg – inhibitors of mutant huntingtin aggregate formation in PC12 cells; PC12 HttQ103-GFP aggregates, Acumen cytometry, 40 h; hit rate 1.1% among 220,000; Potency, µM (titrated, usually from 46.1 µM), without a hit: at the highest dose activity change, negative = inhibition, actives largely listed as inhibitors; AID 1688; also: % is scaled to controls: 0 for no effect and ±100 for the full control effect; nearly all actives have a fitted effect of over 60% in size
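Multiplexed with ATP-based cell death, this channel scores GFP aggregates in PC12 cells expressing inducible HTTex1-Q103-GFP. Induction used 100 nM tebufenozide; compounds were tested in concentration series.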
ALDH1A1 inh – ALDH1A1 (human) enzyme inhibition | P00352 | Purified ALDH1A1, NADH fluorescence, propionaldehyde substrate | Potency, µM (series often up to 75.3 µM), inactives show at the top dose activity, negative = inhibition, most hits filed as inhibitors | hit rate 7.3% among 220,000; active = well fitted inhibition curve with a large enough effect, not every such curve was filed as active; inconclusive = small, poorly fitted or top-dose-only effect, or another doubt; inactive = no such curve, though single readings can be large or run the other way;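 also: plate controls were no enzyme wells and a reference inhibitor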
Target sequence (P00352 whole entry, looked up): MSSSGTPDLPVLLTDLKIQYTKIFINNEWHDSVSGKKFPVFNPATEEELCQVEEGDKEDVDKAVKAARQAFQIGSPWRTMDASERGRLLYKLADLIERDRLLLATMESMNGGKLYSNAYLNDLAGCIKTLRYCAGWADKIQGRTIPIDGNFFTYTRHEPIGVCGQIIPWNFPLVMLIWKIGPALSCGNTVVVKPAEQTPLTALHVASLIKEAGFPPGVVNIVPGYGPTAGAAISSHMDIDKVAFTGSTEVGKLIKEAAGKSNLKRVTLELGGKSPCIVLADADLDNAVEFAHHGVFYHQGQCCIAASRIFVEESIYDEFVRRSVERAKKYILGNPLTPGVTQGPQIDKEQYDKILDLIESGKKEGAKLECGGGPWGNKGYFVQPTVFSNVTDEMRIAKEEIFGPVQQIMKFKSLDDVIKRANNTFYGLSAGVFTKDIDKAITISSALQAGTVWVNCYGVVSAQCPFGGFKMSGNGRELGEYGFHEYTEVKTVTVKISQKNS
Lamin A splicing – modulators of lamin A splicing; Potency, µM (series often up to 46.1 µM), for the others: at the top dose ratio change, negative = inhibition, hits mostly inhibitors; AID 1487; hit rate 0.01% among 200,000; HeLa LMNA splicing GFP/RFP minigene ratio, 48 h; active = well fitted inhibition curve with a large enough effect in the signal ratio, with a control signal flat, not every such curve was filed as active; inconclusive = small, poorly fitted or top-dose-only effect, or effect the other way, or a change in a side signal; the % refers to the signal ratio; also: % is scaled to controls: 0 for no effect and ±100 for the full control effect
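Read-out is the ratio of GFP to DsRed2 object intensity, acquired by 488 nm laser-scanning cytometry on HeLa lamin A-EGFP minigene reporter cells. Compound incubation 48 hrs at 37 °C in Opti-MEM with 2% FBS; DMSO 0.5% final.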
HPGD block – blocks human HPGD enzyme activity; P15428; purified HPGD, NADH fluorescence kinetic, PGE2 substrate; Potency, µM, for the others: at the top dose activity change, negative = inhibition, hits mostly inhibitors; hit rate 4.3% among 150,000; active = well fitted inhibition curve with a large enough effect, not every such curve was filed as active; inconclusive = small, poorly fitted or top-dose-only effect, or another doubt; inactive = no such curve, though single readings can be large or run the other way; also: % is scaled to controls: 0 for no effect and ±100 for the full control effect
Target sequence (P15428 whole entry, looked up): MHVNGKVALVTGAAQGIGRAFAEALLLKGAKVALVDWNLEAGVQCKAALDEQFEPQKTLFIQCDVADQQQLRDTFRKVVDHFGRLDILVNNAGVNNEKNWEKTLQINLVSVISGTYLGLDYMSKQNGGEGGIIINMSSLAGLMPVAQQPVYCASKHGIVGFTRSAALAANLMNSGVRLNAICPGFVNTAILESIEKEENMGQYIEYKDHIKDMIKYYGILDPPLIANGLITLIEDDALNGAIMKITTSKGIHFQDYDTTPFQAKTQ
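NADH formation kinetics: reaction with 30 uM PGE2 and 1 mM NAD+ (final), 20 nM enzyme, Tris-HCl pH 8 with Tween 20, after 15 min compound preincubation at room temperature. Fluorescence change, last versus first of five reads.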
Numbers without * were called inactive; ? = inconclusive; . = no result given; [ ] = dose if it differs, or a comment. Hits are enriched below; roughly 8.8% of the tested compounds scored in any of these assays. Unless noted, calls follow the shape of the dose curve; as a rule, active = well fitted curve in the direction sought with a large enough effect; inconclusive = small, poorly fitted or top-dose-only effect, or another doubt; inactive = no such curve, though single readings can be large; an effect the other way counts as inactive or inconclusive. Potency is read from the fitted curve at half-maximal effect.

SMILES	HTT ATP protect	HttQ103 aggreg	ALDH1A1 inh	Lamin A splicing	HPGD block
Cc1ccc(-n2cc(CNCCN3CCOC3=O)c(-c3cccc(C)c3)n2)cc1	-27%[10 µM]	-8%[9.22 µM]	7.1µM*	.	.
COc1ccc(C(=O)NCC23C=CC(O2)C2C(=O)N(Cc4ccccc4)C(=O)C23)cc1 (stereo unspecified)	-13%	12%	7.9µM*	-13%	-7%
CCCN1C(=O)C(NC(=O)c2ccncc2)(C(F)(F)F)C2=C1CC(C)(C)CC2=O (stereo unspecified)	-9%[0.074 µM]	-6%[9.22 µM]	7.1µM*	8%	-14%
COc1ccc(S(=O)(=O)N(CCc2ccccc2)CC(=O)N/N=C/c2ccc3c(c2)OCO3)cc1	37%[0.074 µM]	-12%	?	?	22µM*
O=C(CCn1cnc2ccccc21)N/N=C/c1ccccc1O	-30%[10 µM]	10µM*	3%	?	?
NC(=O)C1CCCN(C(=S)NCc2ccc3c(c2)OCO3)C1 (stereo unspecified)	-24%	13%	25µM*	.	.
CC(=O)N/C(=C/c1ccc2c(c1)OCO2)C(=O)NCC(=O)O	.	3.2µM*	0%	-3%	-12%
Cc1ccc(NC(=S)Nn2cnnc2)cc1	-18%	0%[9.22 µM]	3.5µM*	-16%[9.22 µM]	.
CCc1[nH]nc2c1C(C(C)C)C(C#N)=C(N)O2 (stereo unspecified)	20%[10 µM]	11µM*	?	?	-15%
Cc1cc(C)c(NC(=O)CN(CC(=O)O)CC(=O)O)c(C)c1Br	-6%	-4%	.	.	.
COc1cc2ncnc(NCc3ccc(Cl)cc3)c2cc1OC	-87%	-21%[9.22 µM]	6%	.	.
COc1ccc(C(=O)N2CCC3(CCN(C(=O)Nc4ccccc4)CC3)CC2)cc1	-4%	.	-2%	.	-10%
CC(C)n1c(SCC(N)=O)nc2c1c(=O)[nH]c(=O)n2C	-17%	-10%	22µM*	1%	?
CC1(C)CC(=O)C2=C(C1)N(Cc1ccco1)C(=O)C2(NC(=O)c1ccc(Cl)cc1Cl)C(F)(F)F (stereo unspecified)	-7%	-14%	2%	17%	-9%
Cc1ccc(S(=O)(=O)N2CCCc3cc(NC(=O)c4ccc(C(F)(F)F)cc4)ccc32)cc1	.	.	.	4%[46 µM]	.
Cc1cc(Nc2ccc(F)cc2)nc(-n2nc(C)cc2C)n1	.	.	.	-8%[46 µM]	.
Cc1sc(NC(=O)c2ccco2)c(C(c2cccnc2)N2CCN(CCO)CC2)c1C (stereo unspecified)	-4%	-20%	-3%	-4%[46 µM]	.
CNC(=S)N1N=C(c2ccc(C)cc2)CC1c1ccc(N(C)C)cc1 (stereo unspecified)	.	18%	25µM*	.	.
CC(=O)C1=NN(c2ccccc2)C(c2ccc3c(c2)OCO3)N1c1ccc(N2CCOCC2)cc1 (stereo unspecified)	.	-8%	?	?	-14%
COc1c(Br)cc2c(C)c(C(=O)O)oc2c1Br	-6%	-23%	?	?	14µM*
COc1ccc(N/C=C2/Sc3ccccc3NC2=O)cc1	.	?	4µM*	.	.
COC(=O)CCC/C=C1/SCC(NC(=O)c2ccccc2)C1=O (stereo unspecified)	-16%	10%	7.9µM*	5%	25µM*
Cc1ccc2c(c1)C(=O)[C@@]1(O)CCN(c3ccccc3)C1=N2	-16%	.	1%	.	-4%
CC(C)C(=O)Nc1ccccc1N1CCN(S(C)(=O)=O)CC1	-10%[0.074 µM]	-24%	-9%	-4%	1%
O=S(=O)(c1ccccc1)c1nc(-c2ccco2)oc1NCCCn1ccnc1	-11%[0.074 µM]	11%	25µM*	7%	-23%
SMILES	HTT ATP protect	HttQ103 aggreg	ALDH1A1 inh	Lamin A splicing	HPGD block
Clc1ccc(/C(Cc2nc3ccccc3[nH]2)=N\Nc2ccccc2)cc1	-48%[10 µM]	-25%[9.22 µM]	4.5µM*	.	.
CCN(CC)C(=O)C1=C(C)NC(=S)NC1c1ccc(C)s1 (stereo unspecified)	5%[10 µM]	22%	8.9µM*	4%[46 µM]	.
CC(=O)N[C@H](Cc1ccc(O)cc1)C(=O)O	-10%[10 µM]	.	-7%[13.5 µM]	.	-5%
O=C(CNc1cccc2ccccc12)N/N=C/C=C/c1ccco1	20%	9%	?	.	.
CCCOC(=O)c1ccc(NS(=O)(=O)c2cccs2)cc1	1%	0%	?	?	18µM*
C/C=C(\C)[C@H](O)C[Si](C)(C)c1ccccc1	17%	.	8%	.	-10%
Cc1cc(C)n(-c2nnc(Cl)c3ccccc23)n1	.	.	3.5µM*	.	.
COc1ccc2nc(SCC(=O)Nc3nccs3)[nH]c2c1	2%	?	2%	7%[46 µM]	.
C[C@]12C[C@@](C)(C=C1/C=C/c1ccc(F)cc1)C(=O)C[C@H]2c1ccc(F)cc1	-30%	.	3%	.	-5%
O=C1[C@H]2[C@H]3[C@H](O)[C@H](O)C/C(=N/OCc4ccccc4)[C@@H]3CC[C@@H]2C(=O)N1C[C@@H]1CCCO1	-6%[10 µM]	.	24%[13.5 µM]	.	.
COC(=O)c1c(NC(=O)CCNCc2ccco2)sc2c1CCC2	1%[10 µM]	-6%[9.22 µM]	24µM*	.	.
O=C(O)[C@@H]1CCN(Cc2oc(CO)cc(=O)c2O)C1	-3%[10 µM]	.	1%[13.5 µM]	.	-8%
COc1ccc(/C=C2\SC(N3CCc4ccccc4C3)=NC2=O)cc1	43%[10 µM]	24%	?	3%	?
COc1ccccc1NC(=O)c1c(C)cc(C)nc1SCC(=O)c1ccc(Cl)cc1	.	.	.	-6%[46 µM]	.
O=C(CN1C(=O)CC(c2ccco2)Sc2ccccc21)NCC1CCCO1 (stereo unspecified)	-21%	6%	10µM*	1%	-10%
Nc1c(C(=O)C2CC2)sc2nc(-c3ccccc3)cc(C(F)(F)F)c12	7%[10 µM]	-29%	?	-5%	28µM*
O=C(NCC(=O)N(Cc1ccco1)C(C(=O)NC1CCCCC1)c1cccnc1)c1ccco1 (stereo unspecified)	2%	4%	10%	3%	-10%
CCOc1ccccc1CNC(=O)CN1C(=O)C2CCCCN2c2ccc(C(=O)N(C)C)cc21 (stereo unspecified)	.	.	.	11%[46 µM]	.
CNC(=S)Nc1cccc2[nH]ncc12	11%[10 µM]	11%	1%	-7%	-2%
CN(C)c1ncc2nc(CCc3ccccc3)c(=O)n(Cc3cccs3)c2n1	-49%	.	?	-12%	.
Cc1ccc(C)c(Oc2nnnn2-c2ccccc2)c1	17%	-10%	-16%	0%	-12%
CCc1ccccc1NC(=O)CSc1nc(-c2ccccc2)nn1C(=O)c1cccc([N+](=O)[O-])c1	12%	12%	-3%	8%	13µM*
C#CCNC(=O)C1=C[C@H](c2ccc3c(c2)OCO3)C[C@H](OCc2ccc(CO)cc2)O1	16%[10 µM]	5%[9.22 µM]	28µM*	.	.
O=C(CSc1nnc(NC2CCCCC2)s1)Nc1ccc(N2CCOCC2)cc1	-45%	-8%	?	14%	-11%
COC(=O)c1ccc(CN2CCN(CC=C(C)C)C(CCO)C2)cc1 (stereo unspecified)	32%[10 µM]	-5%[9.22 µM]	20µM*	20%[46 µM]	.
O=C(NCc1ccccn1)C(C(=O)c1cccc([N+](=O)[O-])c1)n1cc(Cl)ccc1=O (stereo unspecified)	10%[10 µM]	1%[9.22 µM]	?	-1%[46 µM]	.
CCOC(=O)CCC(=O)Nc1nnc2n1CCS2	.	.	.	12%[46 µM]	.
